According to ChEMBL document CHEMBL1961873, “Compounds: GSK PKIS; Assays: Nanosyn kinase panel” (2012):

Tests used:
[1] = target: High affinity nerve growth factor receptor (Homo sapiens) (UniProt P04629); conditions: at 1 µM;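 further: each value is the mean percent inhibition of TRKA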
[2] = target: BDNF/NT-3 growth factors receptor (Homo sapiens) (UniProt Q16620); conditions: at 0.1 µM
[3] = target: BDNF/NT-3 growth factors receptor (Homo sapiens) (UniProt Q16620); conditions: at 1 µM
[4] = target: NT-3 growth factor receptor (Homo sapiens) (UniProt Q16288); conditions: at 0.1 µM
Chain of NT-3 growth factor receptor (Homo sapiens) (Q16288 32-839 limits assumed): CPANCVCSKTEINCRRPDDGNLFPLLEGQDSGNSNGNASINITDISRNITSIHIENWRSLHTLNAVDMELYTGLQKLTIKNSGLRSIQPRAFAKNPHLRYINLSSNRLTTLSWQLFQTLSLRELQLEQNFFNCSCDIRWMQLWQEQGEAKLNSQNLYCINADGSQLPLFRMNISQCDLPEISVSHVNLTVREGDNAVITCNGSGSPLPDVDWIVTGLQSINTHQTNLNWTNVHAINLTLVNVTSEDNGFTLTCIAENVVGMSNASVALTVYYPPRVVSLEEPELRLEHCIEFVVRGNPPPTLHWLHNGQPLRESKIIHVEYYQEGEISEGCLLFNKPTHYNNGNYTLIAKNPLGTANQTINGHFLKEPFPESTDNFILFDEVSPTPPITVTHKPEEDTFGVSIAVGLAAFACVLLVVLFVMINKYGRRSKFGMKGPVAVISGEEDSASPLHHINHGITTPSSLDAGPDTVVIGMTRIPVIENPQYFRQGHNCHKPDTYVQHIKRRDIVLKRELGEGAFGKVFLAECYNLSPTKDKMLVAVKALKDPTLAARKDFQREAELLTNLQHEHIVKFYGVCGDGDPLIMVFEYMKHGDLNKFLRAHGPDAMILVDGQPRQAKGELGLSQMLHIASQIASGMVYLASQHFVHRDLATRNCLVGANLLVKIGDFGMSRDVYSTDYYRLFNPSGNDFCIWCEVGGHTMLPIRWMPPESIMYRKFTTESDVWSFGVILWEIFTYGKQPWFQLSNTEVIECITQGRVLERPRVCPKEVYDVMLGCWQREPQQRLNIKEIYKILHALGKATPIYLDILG

[5] = target: NT-3 growth factor receptor (Homo sapiens) (UniProt Q16288); conditions: at 1 µM
[6] = target: T1, Tyrosine-protein kinase TXK (Homo sapiens) (UniProt P42681); conditions: at 0.1 µM
T1 sequence (whole entry): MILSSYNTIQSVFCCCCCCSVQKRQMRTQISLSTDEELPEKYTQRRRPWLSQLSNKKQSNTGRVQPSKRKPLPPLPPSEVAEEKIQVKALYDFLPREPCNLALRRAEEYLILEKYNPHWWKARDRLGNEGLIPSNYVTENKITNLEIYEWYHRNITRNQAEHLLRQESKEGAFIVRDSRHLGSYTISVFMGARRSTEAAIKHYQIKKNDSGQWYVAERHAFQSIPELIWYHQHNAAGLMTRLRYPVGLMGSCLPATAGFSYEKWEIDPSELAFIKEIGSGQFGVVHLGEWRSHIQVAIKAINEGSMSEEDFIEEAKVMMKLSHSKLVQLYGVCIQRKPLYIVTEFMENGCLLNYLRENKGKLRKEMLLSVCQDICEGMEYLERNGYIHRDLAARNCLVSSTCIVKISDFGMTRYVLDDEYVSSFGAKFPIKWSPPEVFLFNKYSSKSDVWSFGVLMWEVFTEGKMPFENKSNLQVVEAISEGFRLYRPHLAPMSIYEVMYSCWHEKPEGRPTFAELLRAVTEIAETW

[7] = target: T1, Tyrosine-protein kinase TXK (Homo sapiens); conditions: at 1 µM
[8] = target: Non-receptor tyrosine-protein kinase TYK2 (Homo sapiens) (UniProt P29597); conditions: at 0.1 µM;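 further: each value is a mean of the inhibition readings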
Chain of Non-receptor tyrosine-protein kinase TYK2 (Homo sapiens) (P29597 whole entry): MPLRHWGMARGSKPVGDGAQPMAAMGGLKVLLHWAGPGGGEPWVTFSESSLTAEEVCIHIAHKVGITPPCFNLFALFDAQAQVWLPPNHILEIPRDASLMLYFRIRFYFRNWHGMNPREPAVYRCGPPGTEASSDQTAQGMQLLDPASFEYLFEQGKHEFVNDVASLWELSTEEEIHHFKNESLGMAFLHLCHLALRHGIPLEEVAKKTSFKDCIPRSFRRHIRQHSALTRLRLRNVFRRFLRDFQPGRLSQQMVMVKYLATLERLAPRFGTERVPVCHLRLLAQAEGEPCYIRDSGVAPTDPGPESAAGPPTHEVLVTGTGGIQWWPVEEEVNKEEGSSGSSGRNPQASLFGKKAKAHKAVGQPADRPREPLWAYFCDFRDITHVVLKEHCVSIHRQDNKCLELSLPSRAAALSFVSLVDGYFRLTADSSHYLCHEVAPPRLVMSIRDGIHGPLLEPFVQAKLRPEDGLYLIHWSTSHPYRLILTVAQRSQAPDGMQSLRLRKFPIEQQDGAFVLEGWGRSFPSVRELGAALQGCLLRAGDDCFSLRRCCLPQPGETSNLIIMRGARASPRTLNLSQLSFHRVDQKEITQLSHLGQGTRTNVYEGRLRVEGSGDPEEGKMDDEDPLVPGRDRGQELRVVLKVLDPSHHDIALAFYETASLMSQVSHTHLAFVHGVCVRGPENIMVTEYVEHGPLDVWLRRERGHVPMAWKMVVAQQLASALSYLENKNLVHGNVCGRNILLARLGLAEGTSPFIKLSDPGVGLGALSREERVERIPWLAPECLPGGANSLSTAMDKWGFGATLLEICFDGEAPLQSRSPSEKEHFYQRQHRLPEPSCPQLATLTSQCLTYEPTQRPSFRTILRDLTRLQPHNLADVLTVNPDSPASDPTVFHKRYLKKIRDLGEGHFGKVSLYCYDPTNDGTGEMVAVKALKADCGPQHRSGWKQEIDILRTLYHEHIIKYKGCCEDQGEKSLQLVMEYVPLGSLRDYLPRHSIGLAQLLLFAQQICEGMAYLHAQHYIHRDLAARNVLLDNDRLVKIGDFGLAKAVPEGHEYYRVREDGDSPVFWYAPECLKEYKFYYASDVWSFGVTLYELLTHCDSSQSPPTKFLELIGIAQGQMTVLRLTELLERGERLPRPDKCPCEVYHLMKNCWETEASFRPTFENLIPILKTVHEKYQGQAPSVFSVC

[9] = target: T2, Dual specificity protein kinase TTK (Homo sapiens) (UniProt P33981); conditions: at 1 µM;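 further: reported figures are mean TTK inhibition at 1 µM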
T2 sequence (whole entry): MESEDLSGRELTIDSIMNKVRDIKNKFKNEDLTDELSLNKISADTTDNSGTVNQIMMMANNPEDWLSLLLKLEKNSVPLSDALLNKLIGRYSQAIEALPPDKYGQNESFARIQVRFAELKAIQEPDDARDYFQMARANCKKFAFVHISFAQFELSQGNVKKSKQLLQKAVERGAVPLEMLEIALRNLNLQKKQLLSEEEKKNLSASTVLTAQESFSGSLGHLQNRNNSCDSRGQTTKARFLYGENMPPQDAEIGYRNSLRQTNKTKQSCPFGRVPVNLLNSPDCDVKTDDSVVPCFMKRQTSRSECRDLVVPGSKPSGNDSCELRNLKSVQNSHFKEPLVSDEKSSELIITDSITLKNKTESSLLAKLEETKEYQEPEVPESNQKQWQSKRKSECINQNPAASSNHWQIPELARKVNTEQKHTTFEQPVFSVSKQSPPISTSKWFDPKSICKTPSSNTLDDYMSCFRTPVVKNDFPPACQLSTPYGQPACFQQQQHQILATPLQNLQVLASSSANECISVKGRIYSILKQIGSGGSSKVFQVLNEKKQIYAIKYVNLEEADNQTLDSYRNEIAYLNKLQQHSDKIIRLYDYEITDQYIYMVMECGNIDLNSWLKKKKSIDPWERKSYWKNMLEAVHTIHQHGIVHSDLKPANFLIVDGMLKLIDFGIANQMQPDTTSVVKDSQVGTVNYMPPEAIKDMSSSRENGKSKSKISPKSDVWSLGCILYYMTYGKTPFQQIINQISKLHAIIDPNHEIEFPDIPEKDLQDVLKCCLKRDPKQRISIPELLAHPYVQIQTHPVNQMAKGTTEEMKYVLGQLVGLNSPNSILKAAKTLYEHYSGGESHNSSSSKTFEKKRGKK

[10] = target: T3, Aurora kinase A (Homo sapiens) (UniProt O14965); conditions: at 0.1 µM;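 further: each reported value is a mean percent inhibition of Aurora-A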
T3 sequence (whole entry): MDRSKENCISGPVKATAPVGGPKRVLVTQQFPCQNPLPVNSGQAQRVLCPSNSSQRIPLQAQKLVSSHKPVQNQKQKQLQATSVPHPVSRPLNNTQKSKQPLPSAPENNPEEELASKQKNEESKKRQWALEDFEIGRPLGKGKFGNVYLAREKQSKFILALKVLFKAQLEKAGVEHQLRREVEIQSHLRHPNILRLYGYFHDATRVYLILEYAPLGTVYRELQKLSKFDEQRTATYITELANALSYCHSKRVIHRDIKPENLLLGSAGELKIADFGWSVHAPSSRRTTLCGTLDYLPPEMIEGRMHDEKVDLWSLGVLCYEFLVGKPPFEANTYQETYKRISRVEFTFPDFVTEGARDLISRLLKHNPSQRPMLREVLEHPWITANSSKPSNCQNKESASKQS

Chain of High affinity nerve growth factor receptor (Homo sapiens) (P04629 33-796 limits assumed): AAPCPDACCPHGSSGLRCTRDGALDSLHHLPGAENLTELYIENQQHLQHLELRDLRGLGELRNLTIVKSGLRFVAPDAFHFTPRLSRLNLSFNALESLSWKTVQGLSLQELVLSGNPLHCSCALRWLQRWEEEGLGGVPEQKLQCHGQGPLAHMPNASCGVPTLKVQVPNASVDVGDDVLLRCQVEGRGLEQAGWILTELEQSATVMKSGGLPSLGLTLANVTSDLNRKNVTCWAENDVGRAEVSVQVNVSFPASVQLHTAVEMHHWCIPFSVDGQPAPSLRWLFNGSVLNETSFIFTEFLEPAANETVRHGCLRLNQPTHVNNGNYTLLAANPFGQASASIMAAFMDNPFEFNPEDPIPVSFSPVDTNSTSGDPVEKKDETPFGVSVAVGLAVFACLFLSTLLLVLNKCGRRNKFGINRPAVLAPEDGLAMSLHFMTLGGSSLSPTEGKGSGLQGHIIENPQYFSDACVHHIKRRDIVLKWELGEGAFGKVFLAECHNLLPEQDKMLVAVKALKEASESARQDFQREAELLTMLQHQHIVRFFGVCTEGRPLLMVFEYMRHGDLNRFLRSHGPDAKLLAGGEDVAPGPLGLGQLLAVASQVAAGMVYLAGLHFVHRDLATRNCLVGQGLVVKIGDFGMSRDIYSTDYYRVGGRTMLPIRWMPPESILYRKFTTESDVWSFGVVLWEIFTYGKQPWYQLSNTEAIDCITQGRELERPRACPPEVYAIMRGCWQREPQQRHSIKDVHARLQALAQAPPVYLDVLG
Chain of BDNF/NT-3 growth factors receptor (Homo sapiens) (Q16620 32-822 limits assumed): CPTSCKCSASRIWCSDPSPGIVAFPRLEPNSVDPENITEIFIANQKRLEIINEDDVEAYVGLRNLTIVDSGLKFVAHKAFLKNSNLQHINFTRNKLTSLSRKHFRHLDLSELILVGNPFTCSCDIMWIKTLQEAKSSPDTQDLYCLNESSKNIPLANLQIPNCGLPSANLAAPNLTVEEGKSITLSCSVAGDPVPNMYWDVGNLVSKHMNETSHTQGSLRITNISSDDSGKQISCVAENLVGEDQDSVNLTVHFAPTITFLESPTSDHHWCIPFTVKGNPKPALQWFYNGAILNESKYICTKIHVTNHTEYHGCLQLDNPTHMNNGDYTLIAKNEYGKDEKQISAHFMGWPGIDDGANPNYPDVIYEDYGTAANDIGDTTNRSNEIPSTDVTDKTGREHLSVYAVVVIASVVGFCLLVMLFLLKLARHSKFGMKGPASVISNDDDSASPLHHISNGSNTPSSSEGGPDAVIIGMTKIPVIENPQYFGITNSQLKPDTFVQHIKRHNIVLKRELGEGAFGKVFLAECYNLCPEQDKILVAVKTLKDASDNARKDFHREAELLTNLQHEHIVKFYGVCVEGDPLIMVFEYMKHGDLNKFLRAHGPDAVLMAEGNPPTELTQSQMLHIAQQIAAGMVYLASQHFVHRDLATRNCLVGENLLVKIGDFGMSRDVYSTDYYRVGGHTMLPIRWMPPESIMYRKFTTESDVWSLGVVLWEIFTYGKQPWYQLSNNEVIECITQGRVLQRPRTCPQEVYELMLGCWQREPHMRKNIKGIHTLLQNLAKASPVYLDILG

| Structure (SMILES) | inhibition [1] | inhibition [2] | inhibition [3] | inhibition [4] | inhibition [5] | inhibition [6] | inhibition [7] | inhibition [8] | inhibition [9] | inhibition [10] |
| --- | --- | --- | --- | --- | --- | --- | --- | --- | --- | --- |
| COc1ccc2cc(-c3c(-c4ccncc4)nc(-c4ccc([S+](C)[O-])cc4C)n3C)ccc2c1 (stereo not given) | -0.68% | -0.26% | -0.8% | -0.79% | 1.56% | 0.29% | 1.25% | -1.86% | 1.61% | -0.61% |
| COc1cccc(-n2cnc3c(N/N=C/c4ccncc4)ncnc32)c1 | 7.04% | 0.22% | 6.69% | 0.58% | 9.77% | -1.8% | 4.69% | 3.07% | 5.77% | -0.8% |
| NC(=O)c1cc(-c2ccncc2)cc(-c2ccccc2)c1N | 1.84% | 2.94% | 3.86% | 3.19% | 4.68% | 45% | 76.1% | -3.77% | 10.8% | 2.73% |
| COc1cc2ncn(-c3cc(OCc4ccccc4C(F)(F)F)c(C(C)=O)s3)c2cc1OC | 1.61% | 1.74% | 2.56% | 0.64% | 4.16% | -0.06% | 5.24% | -1.78% | 8.19% | 2.64% |
| Cc1ccc(C(=O)NC2CCC2)cc1-c1ccc(C(=O)NCC2CC2)cc1 | 3.19% | 1.02% | 1.56% | 2.08% | 1.92% | 2.58% | 3.4% | -0.8% | 9.27% | 2.11% |
| C[C@@H](Oc1cc(-n2cnc3ccc(OC4CCN(C)CC4)cc32)sc1C(N)=O)c1ccccc1Cl | 8.12% | 3.68% | 7.84% | 2.56% | 9.09% | 3.26% | 19% | -3.41% | 8.91% | -0.97% |
| C/C(Nc1ccc(S(N)(=O)=O)cc1)=C1/C(=O)Nc2ccccc21 | 38.3% | 14.1% | 61.8% | 17.4% | 87.1% | -0.52% | -0.74% | 1.41% | 35.7% | 2.21% |
| COc1cc(Nc2ncc3c(C)nc(-c4cccc(Oc5ccccc5)c4)n3n2)cc(OC)c1OC | 1.05% | 0.27% | 1.55% | 1.86% | 2.38% | 2.38% | 4.09% | -0.63% | 14.8% | 2.19% |
| NC(=O)Cc1ccccc1Oc1nccc(-c2c(-c3ccc(F)cc3)ncn2C2CCNCC2)n1 | 1.31% | 0.02% | 0.58% | 0.22% | 0.96% | 3.01% | 4.27% | -1.14% | 7.71% | 1.9% |
| O=C(Nc1n[nH]c2nc(-c3ccco3)ccc12)C1CC1 | 3.29% | 0.95% | 2.36% | 1.6% | 5.42% | 2.21% | 2.84% | -1.75% | -0.72% | 2.22% |
| Nc1nccc(-c2c(-c3ccc(F)cc3)ncn2C2CCC(O)CC2)n1 (stereo not given) | -0.08% | 1.41% | 5.91% | 2% | 11.3% | 1.58% | 19.2% | -2.03% | -0.22% | -2.33% |
| CS(=O)(=O)CCNCc1cc(-c2cc3c(Nc4ccc(OCc5cccc(F)c5)c(Cl)c4)ncnc3s2)cs1 | 7.01% | 3.47% | 5.03% | 5.13% | 3.52% | 7.43% | 6.57% | -4.26% | 9.22% | 4.18% |
| O=C(Nc1n[nH]c2cc(-c3ccccc3)ccc12)C1CC1 | 4.46% | 1.46% | 6.76% | 0.77% | 7.68% | 8.18% | 17.7% | -4.71% | 6.67% | 1.71% |
| O=C(Nc1ccc(Oc2ccc3[nH]c(NC(=O)c4ccccc4)nc3c2)cc1)Nc1cc(C(F)(F)F)ccc1F | 52.2% | 5.11% | 35.1% | 8.01% | 41% | 3.06% | 6.27% | -4.63% | 19.2% | 1.31% |
| Fc1ccc(-c2ncn(C3CCNCC3)c2-c2ccnc(Oc3ccc(Oc4ccccc4)cc3)n2)cc1 | 5.66% | 2.54% | 2.27% | 2.44% | 1.66% | 8.91% | 5.95% | -1.07% | 7.56% | 2.89% |
| Cc1ccc(NC(=O)c2ccoc2)cc1-c1ccc(C(=O)NCC2CC2)cc1 | 1.15% | 2.58% | 1.82% | 2.37% | 0.07% | -0.38% | 2.18% | -3.59% | 4.41% | 2.28% |
| COc1ccc(C2=C(N3CCc4ccccc43)C(=O)NC2=O)cc1 | 3.66% | 3.2% | 2.97% | 3.23% | 3.14% | 3.28% | 4.15% | -3.26% | 5.34% | 1.27% |
